Measured values from PubChem BioAssay (EPA / NIEHS).
“And” between values parts separate entries of the source, which are not always exact repeats. Identical values can stand only once. Inconclusive results are not listed. The source made the active and inactive calls. The calls were made as follows: active = hit-call score of the fitted dose curve at least 0.9, where 1 is the maximum; inconclusive = response in the unintended direction; inactive = score below 0.9.

target: human Peroxisome Proliferator-activated Receptor alpha (PPARa), PPARA (gene 5465) (UniProt Q07869); assay: NVS_NR_hPPARa: NovaScreen (NVS) Nuclear Receptor Binding Assay for human Peroxisome Proliferator-activated Receptor alpha (PPARa) (AID 2283359);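 also: activity means loss of TR-FRET signal versus DMSO baseline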
Sequence (Q07869 whole entry, looked up): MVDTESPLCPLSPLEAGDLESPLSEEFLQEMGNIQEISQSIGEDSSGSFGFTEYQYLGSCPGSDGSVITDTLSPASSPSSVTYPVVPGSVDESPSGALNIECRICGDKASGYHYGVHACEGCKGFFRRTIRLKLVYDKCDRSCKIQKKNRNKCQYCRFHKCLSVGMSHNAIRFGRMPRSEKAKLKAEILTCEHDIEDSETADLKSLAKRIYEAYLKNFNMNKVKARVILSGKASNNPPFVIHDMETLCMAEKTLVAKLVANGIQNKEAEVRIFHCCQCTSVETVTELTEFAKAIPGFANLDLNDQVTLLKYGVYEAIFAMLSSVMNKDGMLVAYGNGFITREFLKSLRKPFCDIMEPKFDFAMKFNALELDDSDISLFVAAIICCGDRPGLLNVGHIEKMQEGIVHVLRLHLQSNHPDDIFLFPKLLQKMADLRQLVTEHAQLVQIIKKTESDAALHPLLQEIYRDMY
Procedure: NVS_NR_hPPARa is a biochemical, single-readout assay that uses extracted gene-proteins in a cell-free assay. Measurements were taken 1 hour after chemical dosing in a 384-well plate.NVS_NR_hPPARa is one of one assay component(s) measured or calculated from the NVS_NR_hPPARa assay. It is designed to make measurements of fluorescent resonance energy transfer, a form of binding reporter, as detected with fluorescent resonance energy transfer signals by Time-Resolved Fluorescence Resonance Energy Transfer (TR-FRET) technology.Data from the assay component NVS_NR_hPPARa was analyzed into 1 assay endpoint. This assay endpoint, NVS_NR_hPPARa, was analyzed in the positive analysis fitting direction relative to DMSO as the negative control and baseline of activity. Using a type of binding reporter, loss-of-signal activity can be used to understand changes in the binding as they relate to the gene PPARA. Furthermore, this assay endpoint can be referred to as a primary readout, because the performed assay has only produced 1 assay endpoint. To generalize the intended target to other relatable targets, this assay endpoint is annotated to the nuclear receptor intended target family, where the subfamily is non-steroidal.
Binding assays used specific radioligands (tritiated, iodinated) with non-radioactive competitive displacement ligands in agonist or antagonist protocols (as indicated) and various reference compounds and inhibitors to titrate specific binding to receptors and transporters. Most enzyme assays (CYPs, kinases, phosphatases, proteases, HDACs) used recombinant protein and specific substrates (fluorescence mostly, some colorimetric and radioactive) and inhibitors, followed by a biochemical separation of substrate and product. All assays for the biochemical HTS were initially run in duplicate at a single concentration (10 uM for CYP450 assays and 25 uM for all others). […] Each assay was run with positive and negative controls, and concurrent controls on every plate. The follow-up (secondary) screen tested active chemical-pairs in concentration series, as well as a few additional assays not tested in the primary screen, some selected negative inactives, and several cases re-run in the concentration series for confirmatory purposes.

Structure (SMILES)	outcome	AC50
O=C(O)C(F)(F)C(F)(F)C(F)(F)C(F)(F)C(F)(F)F	inactive	–
Cc1ccc(O)c(C)c1	inactive	–
OCC(O)CO	inactive	–
NS(=O)(=O)C(F)(F)C(F)(F)C(F)(F)C(F)(F)C(F)(F)C(F)(F)C(F)(F)C(F)(F)F	inactive	–
O=C(O)C(F)(F)C(F)(F)C(F)(F)C(F)(F)C(F)(F)C(F)(F)C(F)(F)C(F)(F)F	inactive	–
CCC(C)(c1ccc(O)cc1)c1ccc(O)cc1	inactive	–
O=S(=O)(O)C(F)(F)C(F)(F)C(F)(F)C(F)(F)C(F)(F)C(F)(F)F	inactive	–
ClC(Cl)=C(c1ccc(Cl)cc1)c1ccc(Cl)cc1	inactive	–
Cc1cc2c3c(c1)C(c1ccccc1)=N[C@@H](NC(=O)c1ccncc1)C(=O)N3CC2	inactive	–
Oc1ccc(C(c2ccc(O)cc2)(C(F)(F)F)C(F)(F)F)cc1	–	19.2 µM (active) and 20.7 µM (active) and 19.7 µM (active)
c1cc2ccc3cccc4ccc(c1)c2c34	inactive	–
CCCN(CCC)N=O	inactive	–
CC(C)(O)C(=O)Nc1ccc([N+](=O)[O-])c(C(F)(F)F)c1	inactive	–
O=S(=O)(O)C(F)(F)C(F)(F)C(F)(F)C(F)(F)F	inactive	–
CCCCCCCCCC[N+](C)(C)CCCCCCCCCC	–	861 nM (active)
Oc1c(Cl)c(Cl)c(Cl)c(Cl)c1Cl	inactive	–
